Experimental data published in article PMC7862700, “An all-to-all approach to the identification of sequence-specific readers for epigenetic DNA modifications on cytosine”.

These sequences were tested against SPIB (Homo sapiens, UniProt Q01892 1-262) (assay: DAPPL (digital affinity profiling via proximity ligation, sequencing); 10 mM Tris-HCl pH 7.5, 50 mM NaCl, 1 mM DTT, 4% glycerol, room temperature, 30 min; GST-TFs on glutathione beads, 16-mer random dsDNA library, 0.1% formaldehyde crosslink after washing; high values mean tight binding). Details: protein: recombinant; tags: N-terminal GST; dsDNA, one strand shown.
Sequence of SPIB (Q01892 whole entry, the tested form may be a part): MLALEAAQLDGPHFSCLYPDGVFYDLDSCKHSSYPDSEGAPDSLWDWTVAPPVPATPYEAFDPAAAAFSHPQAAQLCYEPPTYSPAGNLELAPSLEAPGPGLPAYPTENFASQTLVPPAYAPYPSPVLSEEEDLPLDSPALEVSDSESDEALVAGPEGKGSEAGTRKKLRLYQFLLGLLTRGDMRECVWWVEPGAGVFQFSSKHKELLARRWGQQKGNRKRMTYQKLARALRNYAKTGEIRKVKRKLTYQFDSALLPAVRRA
In short: (§1)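 After expression in yeast as GST fusions, human transcription factors were bound to glutathione beads, DNA-barcoded and mixed with a tag-only sample. The pools were incubated with 200 nmole of a 16-mer random double-stranded DNA library in Tris/NaCl/DTT/glycerol buffer (30 min, room temperature), washed and crosslinked with 0.1% formaldehyde. Proximity ligation with BsaI/T4 ligase ran for 1 h at 37 °C, before PCR amplification and sequencing on an Illumina NextSeq500. Binding signal is a hexamer's read frequency for a factor divided by its frequency for the tag-only sample.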

Row | Sequence | binding signal
1 | CCTCAC | 1.21 fold enrichment (6-mer frequency, TF over GST control)
2 | CGTCAC | 1.18 fold enrichment (6-mer frequency, TF over GST control)
3 | CATGCT | 1.25 fold enrichment (6-mer frequency, TF over GST control)
4 | CTTACT | 1.27 fold enrichment (6-mer frequency, TF over GST control)
5 | CGGCAT | 1.19 fold enrichment (6-mer frequency, TF over GST control)
6 | TGCATT | 1.34 fold enrichment (6-mer frequency, TF over GST control)
7 | TCGCAA | 1.08 fold enrichment (6-mer frequency, TF over GST control)
8 | TCGTAC | 1.04 fold enrichment (6-mer frequency, TF over GST control)
9 | TTTACG | 1.23 fold enrichment (6-mer frequency, TF over GST control)
10 | GAAGCA | 1.25 fold enrichment (6-mer frequency, TF over GST control)
11 | TTTCAA | 1.37 fold enrichment (6-mer frequency, TF over GST control)
12 | ACCCGC | 1.27 fold enrichment (6-mer frequency, TF over GST control)
13 | GGAACT | 2.03 fold enrichment (6-mer frequency, TF over GST control)
14 | AGGAAG | 1.44 fold enrichment (6-mer frequency, TF over GST control)
15 | TTATTC | 1.39 fold enrichment (6-mer frequency, TF over GST control)
16 | AACCAC | 1.19 fold enrichment (6-mer frequency, TF over GST control)
17 | CTAAAC | 1.19 fold enrichment (6-mer frequency, TF over GST control)
18 | GTTCAC | 1.19 fold enrichment (6-mer frequency, TF over GST control)
19 | GATGCC | 1.26 fold enrichment (6-mer frequency, TF over GST control)
20 | CACACG | 1.15 fold enrichment (6-mer frequency, TF over GST control)

Row | Sequence | binding signal
21 | CCTCAT | 1.33 fold enrichment (6-mer frequency, TF over GST control)
22 | TTTGGT | 1.3 fold enrichment (6-mer frequency, TF over GST control)
23 | ACCCCG | 1.3 fold enrichment (6-mer frequency, TF over GST control)
24 | TTTGGC | 1.29 fold enrichment (6-mer frequency, TF over GST control)
25 | CGTATG | 1.09 fold enrichment (6-mer frequency, TF over GST control)
26 | AACAAG | 1.06 fold enrichment (6-mer frequency, TF over GST control)
27 | ACACCT | 1.03 fold enrichment (6-mer frequency, TF over GST control)
28 | CGTACC | 1.12 fold enrichment (6-mer frequency, TF over GST control)
29 | CCATCT | 1.28 fold enrichment (6-mer frequency, TF over GST control)
30 | GACCTC | 1.42 fold enrichment (6-mer frequency, TF over GST control)
31 | CCATAC | 1.15 fold enrichment (6-mer frequency, TF over GST control)
32 | CCTCAA | 1.42 fold enrichment (6-mer frequency, TF over GST control)
33 | TGATCC | 1.37 fold enrichment (6-mer frequency, TF over GST control)
34 | AAAGAT | 1.3 fold enrichment (6-mer frequency, TF over GST control)
35 | GCCAAT | 1.07 fold enrichment (6-mer frequency, TF over GST control)
36 | CGTCTT | 1.5 fold enrichment (6-mer frequency, TF over GST control)
37 | CGCTAC | 1.13 fold enrichment (6-mer frequency, TF over GST control)
38 | CAGGAT | 1.29 fold enrichment (6-mer frequency, TF over GST control)
39 | ATTGCC | 1.26 fold enrichment (6-mer frequency, TF over GST control)
40 | GGCTAG | 1.18 fold enrichment (6-mer frequency, TF over GST control)

Each sequence was assayed against T1, ELK3 (Homo sapiens, UniProt P41970 1-407) in the same assay as above. Details: protein: recombinant; tags: N-terminal GST; dsDNA, one strand shown.
T1 sequence: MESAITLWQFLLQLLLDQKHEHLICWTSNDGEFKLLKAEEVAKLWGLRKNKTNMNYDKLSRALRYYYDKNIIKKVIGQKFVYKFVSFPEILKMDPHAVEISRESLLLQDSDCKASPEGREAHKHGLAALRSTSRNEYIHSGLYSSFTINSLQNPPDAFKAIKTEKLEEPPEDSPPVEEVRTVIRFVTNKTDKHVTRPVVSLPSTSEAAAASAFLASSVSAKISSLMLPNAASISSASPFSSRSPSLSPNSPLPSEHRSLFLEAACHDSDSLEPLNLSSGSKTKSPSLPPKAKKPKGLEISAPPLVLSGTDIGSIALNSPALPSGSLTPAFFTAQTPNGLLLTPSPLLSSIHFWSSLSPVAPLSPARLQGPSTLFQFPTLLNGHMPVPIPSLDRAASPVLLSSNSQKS
In short: as §1

Row | Sequence | binding signal
41 | CCTCAC | 1.33 fold enrichment (6-mer frequency, TF over GST control)
42 | CGTCAC | 1.09 fold enrichment (6-mer frequency, TF over GST control)
43 | CATGCT | 1.3 fold enrichment (6-mer frequency, TF over GST control)
44 | CTTACT | 1.34 fold enrichment (6-mer frequency, TF over GST control)
45 | CGGCAT | 1.09 fold enrichment (6-mer frequency, TF over GST control)
46 | TGCATT | 1.35 fold enrichment (6-mer frequency, TF over GST control)
47 | TCGCAA | 1.06 fold enrichment (6-mer frequency, TF over GST control)
48 | TCGTAC | 1.11 fold enrichment (6-mer frequency, TF over GST control)
49 | TTTACG | 1.27 fold enrichment (6-mer frequency, TF over GST control)
50 | GAAGCA | 1.43 fold enrichment (6-mer frequency, TF over GST control)
51 | TTTCAA | 1.33 fold enrichment (6-mer frequency, TF over GST control)
52 | ACCCGC | 1.32 fold enrichment (6-mer frequency, TF over GST control)
53 | GGAACT | 1.7 fold enrichment (6-mer frequency, TF over GST control)
54 | AGGAAG | 1.26 fold enrichment (6-mer frequency, TF over GST control)
55 | TTATTC | 1.45 fold enrichment (6-mer frequency, TF over GST control)
56 | AACCAC | 1.29 fold enrichment (6-mer frequency, TF over GST control)
57 | CTAAAC | 1.2 fold enrichment (6-mer frequency, TF over GST control)
58 | GTTCAC | 1.18 fold enrichment (6-mer frequency, TF over GST control)
59 | GATGCC | 1.38 fold enrichment (6-mer frequency, TF over GST control)
60 | CACACG | 1.03 fold enrichment (6-mer frequency, TF over GST control)

Row | Sequence | binding signal
61 | CCTCAT | 1.23 fold enrichment (6-mer frequency, TF over GST control)
62 | TTTGGT | 1.37 fold enrichment (6-mer frequency, TF over GST control)
63 | ACCCCG | 1.21 fold enrichment (6-mer frequency, TF over GST control)
64 | TTTGGC | 1.1 fold enrichment (6-mer frequency, TF over GST control)
65 | CGTATG | 1.13 fold enrichment (6-mer frequency, TF over GST control)
66 | AACAAG | 1.22 fold enrichment (6-mer frequency, TF over GST control)
67 | ACACCT | 1.06 fold enrichment (6-mer frequency, TF over GST control)
68 | CGTACC | 1.21 fold enrichment (6-mer frequency, TF over GST control)
69 | CCATCT | 1.28 fold enrichment (6-mer frequency, TF over GST control)
70 | GACCTC | 1.33 fold enrichment (6-mer frequency, TF over GST control)
71 | CCATAC | 1.2 fold enrichment (6-mer frequency, TF over GST control)
72 | CCTCAA | 1.44 fold enrichment (6-mer frequency, TF over GST control)
73 | TGATCC | 1.18 fold enrichment (6-mer frequency, TF over GST control)
74 | AAAGAT | 1.13 fold enrichment (6-mer frequency, TF over GST control)
75 | GCCAAT | 1.11 fold enrichment (6-mer frequency, TF over GST control)
76 | CGTCTT | 1.28 fold enrichment (6-mer frequency, TF over GST control)
77 | CGCTAC | 1.28 fold enrichment (6-mer frequency, TF over GST control)
78 | CAGGAT | 1.04 fold enrichment (6-mer frequency, TF over GST control)
79 | ATTGCC | 1.15 fold enrichment (6-mer frequency, TF over GST control)
80 | GGCTAG | 1 fold enrichment (6-mer frequency, TF over GST control)
